# How the values were obtained:
# Details in all cases: concentration: 1 μM, replicates: in singlicate; n = 1
# [1] = tested on: T1, DCAMKL2
# T1 construct: gene DCLK2
# [2] = tested on: T2, DCAMKL3
# T2 construct: gene DCLK3
# [3] = tested on: DDR1
# [4] = tested on: DDR2
# [5] = tested on: T3, DLK
# T3 construct: gene MAP3K12
# [6] = tested on: T4, DMPK2
# T4 construct: gene CDC42BPG
# [7] = tested on: DMPK
# [8] = tested on: T5, DRAK1
# T5 construct: gene STK17A
# [9] = tested on: T6, DRAK2
# T6 construct: gene STK17B
# [10] = tested on: DYRK1A
# [11] = tested on: DYRK1B
# [12] = tested on: DYRK2
# [13] = tested on: EGFR
# [14] = tested on: EIF2AK1
# [15] = tested on: EPHA1
# [16] = tested on: EPHA2
# [17] = tested on: EPHA3
# [18] = tested on: EPHA4
# [19] = tested on: EPHA5
# [20] = tested on: EPHA6
# 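Note: KINOMEscan kinase panel screen.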
SMILES,%Inh [1],%Inh [2],%Inh [3],%Inh [4],%Inh [5],%Inh [6],%Inh [7],%Inh [8],%Inh [9],%Inh [10],%Inh [11],%Inh [12],%Inh [13],%Inh [14],%Inh [15],%Inh [16],%Inh [17],%Inh [18],%Inh [19],%Inh [20]
NCCCC(NC(=O)c1cc(Br)c(-c2ccnc3[nH]ccc23)s1)c1ccccc1.O=C(O)C(F)(F)F.O=C(O)C(F)(F)F (stereo not drawn) [GSK1287544],3%,0%,0%,2%,17%,94.2%,28%,61%,0%,48%,22%,37%,4%,0%,6%,0%,0%,11%,5%,18%
CC(C)c1nc(-c2cccc(NS(=O)(=O)c3c(F)cccc3F)c2F)c(-c2ccnc(Nc3ccc(N4CCOCC4)nc3)n2)s1 [GSK2008607],46%,82%,99.3%,88%,93.2%,20%,0%,0%,0%,0%,0%,16%,94.3%,66%,98.9%,86%,69%,74%,0%,94.7%
Nc1ncnc2c1nc(-c1ccccc1)n2-c1ccccc1 [SKF-97293],0%,3%,6%,41%,23%,0%,6%,0%,0%,6%,6%,25%,7%,20%,22%,0%,0%,30%,13%,28%
Cc1ccc(C(=O)Nc2ccc(Nc3ccnc4cc(-c5nccs5)ccc34)cc2O)cc1.Cl [GW494702],0%,0%,22%,46%,69%,0%,0%,5%,0%,3%,0%,0%,45%,6%,8%,15%,0%,9%,0%,15%
COc1cccc(NC(=O)NC2CCN(c3ccnc(Nc4cc(OC)c(OC)c(OC)c4)n3)C2)c1 (stereo not drawn) [GSK1379763],0%,0%,22%,24%,46%,27%,0%,0%,0%,0%,15%,4%,12%,0%,6%,0%,0%,0%,0%,0%
CSc1cccc2c(-c3ccncn3)c(-c3ccc(F)cc3)nn12 [GW514786],20%,0%,78%,63%,24%,59%,13%,0%,0%,18%,0%,12%,70%,0%,18%,7%,0%,0%,0%,0%
c1ccc(-c2cnc3nccnn23)cc1 [AH20685],27%,0%,0%,24%,20%,0%,0%,0%,0%,42%,5%,3%,14%,0%,0%,11%,0%,0%,0%,0%
CC(=O)N1CCN(c2ccc(Nc3nccc(-c4sc(C(C)C)nc4-c4cccc(NS(=O)(=O)c5cccc(Cl)c5)c4)n3)cn2)CC1 [GSK1660437],19%,52%,98.2%,40%,23%,0%,0%,0%,0%,0%,0%,11%,86%,19%,71%,3%,0%,0%,99.6%,32%
CCc1ccc(-c2ccc3c(c2)-c2c(cnn2C)S(=O)(=O)N3C)cc1,0%,0%,0%,2%,0%,0%,0%,0%,0%,0%,3%,0%,15%,0%,0%,0%,0%,1%,8%,0%

# From publication PMC5540273 (PLoS ONE, 2017)
